The source made the active and inactive calls.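 How the source made its calls, unless noted: active means thallium flux through the channel raised or lowered by more than 3 SD from vehicle-only wells, actives on both sides; inactive means the rest.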
How the values were obtained:
[1] = sensitizers of A549 cells to miR-34 induction, primary screen, imaging, A549 dox-inducible miR-34, nuclei and caspase counts (AID 1347080;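 active means compounds whose cell count with miR-34 switched on is under 0.7 times the count with it off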); conditions: A549 miR-34 inducible, Hoechst nuclei count, 48 h
[2] = viability rescue of complex I mutant cybrids, primary screen, cell-based, galactose medium, ATP luminescence (AID 1645843;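 active means z-score of at least 1.8 in each of two replicates, scored against plate mean and spread of sample wells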;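 further: positive z means more ATP and so rescue of galactose-driven cybrid death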); conditions: complex I mutant cybrid cells, 72 h, stronger effect = higher value
[3] = system: F380Y; assay: modulators of BK channel variants, profiling panel, selectivity assay, cell-based, U2OS BacMam, thallium flux, beta subunits (AID 1259406); conditions: at 30 µM;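 further: initial slope of Thallos dye fluorescence rise after thallium is added; log ratio against the mean of 0.3% DMSO vehicle wells on the same plate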
[4] = system: F380Y/beta1; assay: as above; conditions: at 30 µM
[5] = system: F380Y/beta2Delta; assay: as above; conditions: at 30 µM
[6] = system: F380Y/beta4; assay: as above; conditions: at 30 µM
[7] = molecular target: Calcium-activated potassium channel subunit alpha-1 (Homo sapiens) + Leucine-rich repeat-containing protein 26 (Homo sapiens) (UniProt Q12791+Q2I0M4); assay: as above; conditions: F380Y/Slo1WT/gamma1, at 30 µM
[8] = system: R275C; assay: as above; conditions: at 30 µM
[9] = system: R275C/beta1; assay: as above; conditions: at 30 µM
[10] = system: R275C/beta2Delta; assay: as above; conditions: at 30 µM
[11] = system: R275C/beta4; assay: as above; conditions: at 30 µM
[12] = system: R275C/Slo1WT/beta2; assay: as above; conditions: at 30 µM
[13] = liver-stage malaria parasite growth inhibition, primary screen, cell-based, HepG2, luciferase luminescence, HepG2 viability (AID 624349; in the data active means parasite load remaining mostly below about 12%, no sharp cut-off; inactive means mostly above about 10%;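 further: 100% = mean of DMSO negative control wells on the same plate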); conditions: P. berghei liver stage in HepG2, luciferase luminescence, concentration not given here; parasite load remaining: stronger effect = lower value; viability: measured here: HepG2 viability without parasites
[14] = system: Neuropilin-2 / VEGF-C interaction (human); assay: inhibitors of NRP2–VEGF-C binding, biochemical, microplate binding format, z-score (AID 743281; call rule not given here); conditions: microplate NRP2/VEGF-C binding assay; stronger effect = lower value
[15] = modulation of C. elegans fzo-1 (AID 1259413; call rule not given here;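 further: fzo-1 mutant C. elegans worms in liquid wells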); conditions: C. elegans fzo-1 modulator screen, mean read-out; stronger effect = higher value
[16] = Cy5 fluorescence interference with SSB-bound oligo, artefact control for HCV NS3 helicase inhibitor project, biochemical, NIH Clinical Collection, E. coli SSB (AID 743268; call rule not given here)
[17] = system: Hepatitis C virus NS3 helicase; assay: HCV NS3 helicase inhibitors, primary screen, biochemical, fluorescence polarization, NIH Clinical Collection (AID 743270; call rule not given here); conditions: NS3 helicase binding to Cy5-dT15 DNA, stronger effect = higher value, concentration not given here
[18] = molecular target: Single-stranded DNA-binding protein (Escherichia coli (strain K12)) (UniProt P0AGE0); assay: E. coli SSB displacement from DNA, counter-screen for HCV NS3 helicase inhibitor project, biochemical, fluorescence polarization, NIH Clinical Collection (AID 743271; in the data active means inhibition above about 28%); conditions: stronger effect = higher value, concentration not given here
[19] = fluorescence interference in NS3h assay format, artefact control for HCV NS3 helicase inhibitor project, biochemical, NIH Clinical Collection (AID 743272; call rule not given here;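 further: HCV NS3 helicase with a Cy5 labelled single stranded DNA probe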); conditions: fluorescence interference counterscreen, stronger effect = lower value
[20] = stronger effect = lower value, cell number ratio, induced over uninduced
[21] = measured here: relative caspase fold change +Dox/-Dox
[22] = measured here: total cells with miR-34 induction, stronger effect = lower value
[23] = measured here: total cells without miR-34 induction

Calcium-activated potassium channel subunit alpha-1 (Homo sapiens) + Leucine-rich repeat-containing protein 26 (Homo sapiens), sequence (Q2I0M4 whole entry, looked up, one chain of several): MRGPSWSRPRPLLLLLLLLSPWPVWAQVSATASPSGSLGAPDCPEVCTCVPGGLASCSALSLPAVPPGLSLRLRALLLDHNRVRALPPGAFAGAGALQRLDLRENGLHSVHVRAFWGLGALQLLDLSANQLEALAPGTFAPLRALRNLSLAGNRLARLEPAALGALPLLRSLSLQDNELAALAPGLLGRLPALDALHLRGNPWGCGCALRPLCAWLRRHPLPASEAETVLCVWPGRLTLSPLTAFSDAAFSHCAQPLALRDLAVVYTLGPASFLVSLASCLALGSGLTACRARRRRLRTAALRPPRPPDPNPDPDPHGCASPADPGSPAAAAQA

c1ccc(-c2ccccn2)nc1
1.38: fold change [1, 21]
9830: cell count [1, 22]
inactive: fold change [1, 20] 0.97 | z-score [2] 0.54 | log fold change Tl+ flux [3] -0.0156 | log fold change Tl+ flux [4] -0.0247 | log fold change Tl+ flux [5] 0.0286 | log fold change Tl+ flux [6] 0.0375 | log fold change Tl+ flux [7] 0.0137 | log fold change Tl+ flux [8] 0.0175 | log fold change Tl+ flux [9] -0.0449 | log fold change Tl+ flux [10] 0.0381 | log fold change Tl+ flux [11] -0.011 | log fold change Tl+ flux [12] 0.000803
10100: cell count [1, 23]

O=C(O)COCCN1CCN([C@H](c2ccccc2)c2ccc(Cl)cc2)CC1
73.9%: viability [13]
active: log fold change Tl+ flux [9] 0.122
inactive: parasite load remaining [13] 91.6% | z-score [14] -0.677 | mean signal [15] 261 | log fold change Tl+ flux [3] 0.0476 | log fold change Tl+ flux [4] 0.0381 | log fold change Tl+ flux [5] 0.0598 | log fold change Tl+ flux [6] -0.027 | log fold change Tl+ flux [7] 0.0629 | log fold change Tl+ flux [8] -0.011 | log fold change Tl+ flux [10] 0.083 | log fold change Tl+ flux [11] 0.0472 | log fold change Tl+ flux [12] 0.0404

CC(=O)NCCCCCCNC(C)=O
66.5%: viability [13]
9770: cell count [1, 23]
1.58: fold change [1, 21]
9330: cell count [1, 22]
inactive: parasite load remaining [13] 100% | fluorescence ratio [16] 1.01 | inhibition [17] -1.19% | inhibition [18] -3.18% | fluorescence ratio [19] 0.97 | z-score [14] -0.47 | mean signal [15] 268 | fold change [1, 20] 0.955 | z-score [2] 0.325 | log fold change Tl+ flux [3] 0.015 | log fold change Tl+ flux [5] -0.0186 | log fold change Tl+ flux [7] 0.0164 | log fold change Tl+ flux [8] 0.0387 | log fold change Tl+ flux [9] 0.0269 | log fold change Tl+ flux [10] -0.0786

CC1c2cccc(O)c2C(O)=C2C(=O)[C@]3(O)C(O)=C(C(N)=O)C(=O)[C@@H](N(C)C)[C@@H]3C[C@@H]21 (stereo partly specified)
active: inhibition [18] 28.5%
1.44: fold change [1, 21]
97.3%: viability [13]
inactive: parasite load remaining [13] 60.3% | fluorescence ratio [16] 1.04 | inhibition [17] -1.36% | fluorescence ratio [19] 0.95 | fold change [1, 20] 1 | z-score [2] -0.345 | log fold change Tl+ flux [3] -0.00643 | log fold change Tl+ flux [4] -0.038 | log fold change Tl+ flux [5] 0.00306 | log fold change Tl+ flux [6] -0.0368 | log fold change Tl+ flux [7] 0.011 | log fold change Tl+ flux [8] -0.004 | log fold change Tl+ flux [9] -0.0442 | log fold change Tl+ flux [10] -0.00508 | log fold change Tl+ flux [11] 0.0272 | log fold change Tl+ flux [12] 0.0157
11000: cell count [1, 22] | cell count [1, 23]

CO[C@H]1C=CO[C@@]2(C)Oc3c(C)c(O)c4c(O)c(c5c(c4c3C2=O)NC2(CCN(CC(C)C)CC2)N=5)=NC(=O)C(C)=CC=C[C@H](C)[C@H](O)[C@@H](C)[C@@H](O)[C@@H](C)[C@H](OC(C)=O)[C@@H]1C
active: log fold change Tl+ flux [4] -0.0974 | log fold change Tl+ flux [8] -0.134
56.4%: viability [13]
inactive: parasite load remaining [13] 46.3% | log fold change Tl+ flux [3] 0.00735 | log fold change Tl+ flux [5] -0.052 | log fold change Tl+ flux [6] -0.0911 | log fold change Tl+ flux [7] -0.0288 | log fold change Tl+ flux [9] 0.0366 | log fold change Tl+ flux [10] -0.0385 | log fold change Tl+ flux [11] 0.0214 | log fold change Tl+ flux [12] 0.0234

CO[C@H]1C=CO[C@@]2(C)Oc3c(C)c(O)c4c(O)c(c5c(nc6cc(C)ccn65)c4c3C2=O)NC(=O)C(C)=CC=C[C@H](C)[C@H](O)[C@@H](C)[C@@H](O)[C@@H](C)[C@H](OC(C)=O)[C@@H]1C
inactive: parasite load remaining [13] 97.9% | fluorescence ratio [16] 0.98 | inhibition [17] 1.19% | inhibition [18] 1.44% | fluorescence ratio [19] 1.01 | log fold change Tl+ flux [9] 0.0122 | log fold change Tl+ flux [10] -0.0244 | log fold change Tl+ flux [11] -0.0127 | log fold change Tl+ flux [12] -0.00936
active: log fold change Tl+ flux [3] -0.487 | log fold change Tl+ flux [4] -0.224 | log fold change Tl+ flux [5] -0.411 | log fold change Tl+ flux [6] -0.508 | log fold change Tl+ flux [7] -0.124 | log fold change Tl+ flux [8] -0.242
78.8%: viability [13]

CN[C@@H]1[C@H](O)[C@H](NC)[C@H]2OC3(O)C(=O)C[C@@H](C)O[C@H]3O[C@@H]2[C@H]1O (stereo partly specified)
inactive: mean signal [15] 224

C[C@H](CCC(=O)O)[C@H]1CC[C@H]2[C@@H]3[C@@H](O)C[C@@H]4C[C@H](O)CCC4(C)[C@H]3CCC12C (stereo partly specified)
inactive: mean signal [15] 253

CCC(=O)OCC(=O)[C@@]1(OC(=O)CC)[C@@H](C)C[C@H]2[C@@H]3CCC4=CC(=O)C=CC4(C)[C@@]3(Cl)[C@@H](O)CC21C (stereo partly specified)
inactive: mean signal [15] 228

COCC1=C(C(=O)OC(C)OC(=O)OC(C)C)N2C(=O)[C@@H](NC(=O)C(=NOC)c3csc(N)n3)[C@H]2SC1 (stereo partly specified)
70.5%: viability [13]
inactive: parasite load remaining [13] 83.9% | fluorescence ratio [16] 0.97 | inhibition [17] 1.98% | inhibition [18] -0.1% | fluorescence ratio [19] 1 | log fold change Tl+ flux [3] 0.0206 | log fold change Tl+ flux [4] 0.0461 | log fold change Tl+ flux [5] 0.0192 | log fold change Tl+ flux [6] 0.0327 | log fold change Tl+ flux [7] 0.0109 | log fold change Tl+ flux [8] 0.00217 | log fold change Tl+ flux [9] -0.0216 | log fold change Tl+ flux [10] 0.0293 | log fold change Tl+ flux [11] 0.0115 | log fold change Tl+ flux [12] 0.0178

Reference: PubChem BioAssay
